The source of these data is PubChem BioAssay (NCATS).

SMILES strings stand for the structures. “And” between values parts separate entries of the source, which are not always exact repeats. Equal entries are not always repeated. Unmarked numbers belong to inactive results. Results filed as inconclusive are left out. The source made the active and inactive calls. Unless noted, the call rests on the fitted dose curve; in most records, active means well fitted curve in the direction sought with a large enough effect; inconclusive means small, poorly fitted or top-dose-only effect, or another doubt; inactive means no such curve, though single readings can be large; an effect the other way counts as inactive or inconclusive.

Test [1] in a line: qHTS assay for small molecule agonists of the antioxidant response element (ARE) signaling pathway measured by Nrf2-dependant transcriptional activity (AID 720636; active means well fitted curve in the direction sought with a large enough effect in the repeat runs; an effect the other way counts as inactive or inconclusive;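 further: HepG2 cells with an ARE-driven luciferase reporter; % of control where 0% means no effect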). The method in brief:
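We exposed ARE-luc HepG2 cells, seeded in assay medium with 1% dialyzed FBS and allowed 6 hr to adhere, to test compounds overnight (16 hr, 37 C) before measuring luciferase with ONE-Glo.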
Background: Quantitative high-throughput screening tests each substance at several concentrations.

A short description of test [2]: qHTS assay for small molecule antagonists of the retinoid-related orphan receptor gamma (ROR-gamma) signaling pathway - cell viability counter screen (AID 720652; active means well fitted curve in the direction sought with a large enough effect in the repeat runs; an effect the other way counts as inactive or inconclusive;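 further: series mostly up to about 92 µM; compound exposure lasted 16 hr before ATP read; on the % scale 0 is the no-effect control and ±100 the full control effect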). The procedure, abridged: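 Luminescence from CellTiter-Glo after 30 min at room temperature reported cellular ATP as the cytotoxicity measure. Cells were the CHO reporter line with doxycycline-induced ROR-gamma expression, exposed to compound for 16 hr at 37 C.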

The nature of test [3]: qHTS assay for small molecule agonists of the antioxidant response element (ARE) signaling pathway measured by Nrf2-dependant transcriptional activity - cell viability counter screen (AID 720653; active means well fitted curve in the direction sought with a large enough effect in the repeat runs; an effect the other way counts as inactive or inconclusive; further: on the % scale 0 is the no-effect control and ±100 the full control effect). The following applies: ARE-bla HepG2 viability, CellTiter-Glo ATP luminescence, 16 h; hits give low values. The procedure, abridged: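 ARE-bla HepG2 cells (2,000/well) rested 5 hrs at 37C/5% CO2, then exposed to compounds in DMSO for 16 hrs. Viability was read in the same wells as intracellular ATP by luminescence, 30 min at room temperature after reagent addition.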

For test [4], the target named is T1, Hexokinase-4 (Homo sapiens) + Glucokinase regulatory protein (Homo sapiens) (UniProt P35557+Q14397). Briefly: qHTS assay for inhibitors of recombinant human GCK-GKRP interaction: Diaphorase-coupled assay (AID 743205). The procedure, abridged: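 A kinetic fluorescence read (Ex 525/Em 590 nm, every minute for 30 minutes) tracked resorufin from a G6PDH-diaphorase coupled GCK reaction. It contained 10 nM GST-GCK, 10 nM FLAG-GKRP, 5 mM glucose, 0.4 mM ATP in Hepes pH 7.6. Normalized to with/without-enzyme DMSO controls.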
T1 sequence (P35557 whole entry, looked up): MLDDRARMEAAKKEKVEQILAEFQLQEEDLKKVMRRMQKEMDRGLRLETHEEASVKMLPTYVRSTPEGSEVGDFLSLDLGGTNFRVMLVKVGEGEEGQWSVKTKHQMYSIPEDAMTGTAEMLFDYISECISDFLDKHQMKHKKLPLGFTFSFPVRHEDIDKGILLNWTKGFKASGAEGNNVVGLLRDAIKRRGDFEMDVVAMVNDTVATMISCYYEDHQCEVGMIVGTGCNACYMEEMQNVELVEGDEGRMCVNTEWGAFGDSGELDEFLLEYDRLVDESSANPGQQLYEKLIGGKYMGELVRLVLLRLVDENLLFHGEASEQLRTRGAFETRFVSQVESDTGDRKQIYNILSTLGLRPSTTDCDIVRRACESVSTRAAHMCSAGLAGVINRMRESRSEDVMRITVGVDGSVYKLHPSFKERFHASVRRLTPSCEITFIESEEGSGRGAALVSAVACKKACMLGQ
T1 sequence (Q14397 whole entry, looked up): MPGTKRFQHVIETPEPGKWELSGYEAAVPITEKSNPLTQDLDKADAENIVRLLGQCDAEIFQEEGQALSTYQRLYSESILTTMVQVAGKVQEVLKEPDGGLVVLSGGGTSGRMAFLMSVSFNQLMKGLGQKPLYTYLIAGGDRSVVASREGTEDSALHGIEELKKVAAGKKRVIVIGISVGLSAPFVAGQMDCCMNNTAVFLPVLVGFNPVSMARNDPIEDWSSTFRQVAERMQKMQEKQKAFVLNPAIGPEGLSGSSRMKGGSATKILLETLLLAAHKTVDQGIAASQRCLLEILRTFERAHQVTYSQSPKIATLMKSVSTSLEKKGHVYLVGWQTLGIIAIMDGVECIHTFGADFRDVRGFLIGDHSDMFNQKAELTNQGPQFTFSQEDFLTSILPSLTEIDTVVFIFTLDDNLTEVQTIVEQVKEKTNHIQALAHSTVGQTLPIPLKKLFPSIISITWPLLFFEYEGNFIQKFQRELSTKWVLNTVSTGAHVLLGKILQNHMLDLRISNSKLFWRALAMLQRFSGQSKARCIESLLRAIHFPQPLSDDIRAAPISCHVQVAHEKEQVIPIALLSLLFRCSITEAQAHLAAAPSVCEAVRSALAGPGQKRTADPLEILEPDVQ

Test [5] addresses T1, Hexokinase-4 (Homo sapiens) + Glucokinase regulatory protein (Homo sapiens). The test is described as follows: qHTS assay for inhibitors of recombinant human GCK-GKRP interaction: ADP-Glo assay (AID 743206).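 Further: plate controls were DMSO plus enzyme for no effect and no enzyme for full effect.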 The method in brief:
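GST-GCK and FLAG-GKRP (15 nM each in the dispensed mix, with 2 uM S6P) react with 0.4 mM ATP and 5 mM glucose (final) in Hepes pH 7.6 for 60 min at room temperature. ADP is measured by ADP-Glo luminescence.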

For test [6] the target is unchanged. The test is described as follows: qHTS assay for inhibitors of recombinant human GCK-GKRP interaction: HTRF assay (AID 743207).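 Further: 0% = DMSO with GCK present and -100% = DMSO wells lacking GCK.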 The method in brief:
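After 60 min equilibration at room temperature with anti-FLAG XL665 and anti-GST antibodies, FRET ratio (665/615 nm, excitation 320 nm) was read. Proteins: GST-GCK and FLAG-GKRP, each 5 nM, plus 2 uM S6P, pH 7.1 buffer; GCK-free wells define minimum signal.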

Test [7] is described as follows: qHTS Assay for Identifying Gametocytocidal Compounds (AID 743244). Further: potency means the concentration at half of the fitted maximal effect.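 On max response: on the % scale 0 is the no-effect control and ±100 the full control effect; actives lower the fluorescent signal which means gametocytes are killed.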 Conditions: P. falciparum 3D7 stage III-V gametocytes, alamarBlue, 72 h; max response: hits give low values. The procedure, abridged: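 Using 20,000 stage III–V 3D7 gametocytes per well, compounds were incubated 72 h under 37 °C/5% CO2. Viability was then assessed by 24 h alamarBlue reduction, measured fluorometrically at 525/598 nm.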

Test [8] in a line: qHTS assay for cell viability of HEK293 cells (AID 743288). Further: nearly all actives have a fitted effect of over 50% in size. Further: potency means the concentration at half of the fitted maximal effect. On max response: on the % scale 0 is the no-effect control and ±100 the full control effect. The following applies: ATP luminescence (CellTiter-Glo), 18 h; max response: hits give low values. The procedure, abridged:
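Total intracellular ATP, measured with a luciferase-coupled reagent, indicates the number of viable HEK293 cells. Exposure to test chemicals lasts 18 h at 37 C in 1,536-well format at 2,000 cells/well.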

The nature of test [9]: qHTS assay for cell viability of the p53RE-bla HCT-116 cell line (AID 743292). Further: nearly all actives have a fitted effect of over 55% in size. Further: potency means the concentration at half of the fitted maximal effect. The method in brief: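 In this qHTS counter-screen, metabolically competent p53RE-bla HCT-116 cells were counted via their ATP content. Compounds were applied for 16 h at 37 C and luciferase-coupled luminescence was measured.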

For `NS(=O)(=O)c1cc2c(cc1Cl)NC=NS2(=O)=O`, the molecule was classed as inactive in test [1], in test [2], in test [4], in test [5] and in test [6]. Further, the max response is -14.4% in test [3]; -0.751% and 21.2% in test [7]; -1.12% in test [8]. Moreover, the Potency entry in test [9] was “inactive”.

With `Cc1cnc(NC(=O)C2=C(O)c3ccccc3S(=O)(=O)N2C)s1`, the outcome in [4], in test [5] and in [6] was inactive. Besides, the max response in [7] is 4.3% and 13.2% and 16.1%.

Regarding `Nc1nc2c(ncn2COCCO)c(=O)[nH]1`, the outcome in test [4], in test [5] and in test [6] was inactive. Besides, in test [7], the max response was 17.4% and 18.4%.

Take `CCCCNc1cc(C(=O)O)cc(S(N)(=O)=O)c1Oc1ccccc1`: the outcome in [4], in test [5] and in [6] was inactive. Besides, the max response in [7] is -3.91% and 1.19%.

Turning to `Nc1ncnc2nc(-c3ccc(N4CCOCC4)nc3)cc(-c3cccc(Br)c3)c12`, the max response in [7] is -13.8%.

In the case of `O=C1CCc2cc(OCCCCc3nnnn3C3CCCCC3)ccc2N1`, the outcome in test [4], in test [5] and in [6] was inactive. Further, the max response in [7] is 16.8% and 6.18%.

Regarding `Cc1cc(-c2nnc3n2CCCCC3)c(C)n1-c1ccc(F)cc1`, the Potency in test [7] was 18.7 µM (active).

As for `Cc1cc(Nc2nc(N[C@@H](C)c3ncc(F)cn3)ncc2Cl)n[nH]1`, the max response in [7] was 8.89%.

As to `CCOC(=O)C1=C[C@]2(CC)CCCN3CCc4c(n1c1ccccc41)[C@@H]32`, the result in test [4], in test [5] and in [6] was inactive. In [7], the max response is -1.66%.

`Clc1cccc(Cl)c1NC1=NCCN1`: the result in test [4], in test [5] and in test [6] was inactive. Further, the max response in test [7] was 7.62% and 5.35%.

For the molecule `Oc1ccc(C2CNCCc3c2cc(O)c(O)c3Cl)cc1` (centres undefined), the outcome in test [4], in test [5] and in [6] was inactive. Further, the max response in test [7] is 2.69% and -7.1%.

`CCn1c(-c2nonc2N)nc2cnc(Oc3cccc(NC(=O)c4ccc(OCCN5CCOCC5)cc4)c3)cc21`: the max response in [7] is 33.1%.

As for `Cc1cc2c(C(C)C)c(O)c(O)c(C=O)c2c(O)c1-c1c(C)cc2c(C(C)C)c(O)c(O)c(C=O)c2c1O`, in [4], the result was inactive. The Potency in [8] is 35.5 µM (active); in test [9], 12.6 µM (active).

As to `Nc1nc2ccc(OC(F)(F)F)cc2s1`, the outcome in [4], in test [5] and in test [6] was inactive. The max response in test [7] was 5.46% and 13.2%.

On to `NNCCc1ccccc1`, for which the result in test [4], in test [5] and in test [6] was inactive. Further, the max response in test [7] is -2.24% and 11.6%.

In the case of `CC(C)NCC(O)COc1ccc(COCCOC(C)C)cc1` (centres undefined), the result in test [4], in [5] and in [6] was inactive. The max response in [7] was 24.7% and -10.9% and -2.93%.

Regarding `Cn1cnc2c(F)c(Nc3ccc(Br)cc3Cl)c(C(=O)NOCCO)cc21`, the max response in test [7] is 17.6%.

Regarding `O=C(C=Cc1ccc(/C=C/C(=O)Nc2ccc(C3=NCCN3)cc2)cc1)Nc1ccc(C2=NCCN2)cc1`, the max response in test [7] was 6.08%.

`CC(C)C[C@H](NC(=O)[C@@H](O)[C@H](N)Cc1ccccc1)C(=O)O`: the result in test [4], in test [5] and in [6] was inactive. For the same molecule, the max response in test [7] was -20.9% and 9.59%.

As to `Cc1[nH]c(=O)c(C#N)cc1-c1ccc2nccn2c1`, the result in test [4], in test [5] and in test [6] was inactive. In test [7], the max response is -5.81% and 18.1%.

Consider `NC(=O)C1CCCc2c1[nH]c1ccc(Cl)cc21` (centres undefined), for which the max response in [7] was 9.85%.

With `O=C(c1cc(Cc2n[nH]c(=O)c3ccccc23)ccc1F)N1CCN(C(=O)C2CC2)CC1`, the max response in test [7] is 10.8%.

As for `C/C(=C\C(=O)Nc1ccccc1C(=O)O)c1ccc2ccccc2c1`, in test [7], the max response was 90.9%.

For the molecule `CCCCCCCc1ccc(CCc2cccc(O)c2C(=O)O)cc1`, the max response in [7] is 25.6%.

`C1COC(NC(C2CC2)C2CC2)=N1`: the result in test [4], in test [5] and in test [6] was inactive. Besides, the max response in test [7] was 8.63% and 12.8%.

As for `Cc1cn[nH]c1`, the result in test [4], in test [5] and in [6] was inactive. Also, the max response in [7] was 28.3% and 8.61%.

In the case of `CCOc1cc(C(=O)Nc2ccc(Cl)c(-c3nc4ccccc4[nH]3)c2)cc(OCC)c1OCC`, in test [7], the max response is -21.5%.

`Cc1ccc(N(CC2=NCCN2)c2cccc(O)c2)cc1`: the result in test [4], in [5] and in [6] was inactive. Moreover, the max response in test [7] is 9.03%.

`CO[C@@H]1[C@H](N(C)C(=O)c2ccccc2)C[C@H]2O[C@]1(C)n1c3ccccc3c3c4c(c5c6ccccc6n2c5c31)C(=O)NC4`: the Potency in test [7] is 5.9 µM (active).
